Source: PubChem BioAssay
The list is not random: actives were taken first. Their share in the collection is about 6.5%.
Vaccinia mCherry: inhibitors of vaccinia virus infection (mCherry reporter signal); Vaccinia virus mCherry reporter infection, fluorescence; Potency, µM (doses to about 36.5 µM), inactives show at the top dose activity change, negative = inhibition, most hits filed as inhibitors; hit rate 0.63% among 310,000; calls by dose curve; tested in A549 cells; note: potency is the fitted concentration of half-maximal effect; nearly all actives have a fitted effect of over 35% in size
LASV entry inh: Lassa virus entry inhibition; Lassa virus pseudotype entry inhibition, cell reporter; AID 540256; hit rate 1.2% among 300,000; Potency, µM (series often up to 37.9 µM), for inactives: top-dose activity change, negative = inhibition, usual class: inhibitors; calls by dose curve; tested in HEK293 cells; note: potency is the fitted concentration of half-maximal effect; nearly all actives have a fitted effect of over 50% in size
FMDV antiviral: antivirals against foot and mouth disease virus; FMDV antiviral cell-based qHTS; Potency, µM (top dose mostly 57.9 µM), for inactives: at the highest dose activity change, negative = inhibition, hits mostly inhibitors; hit rate 1.2% among 410,000; AID 1159524; calls by dose curve; tested in HEK293T cells; note: read-out not given here; potency is the fitted concentration of half-maximal effect; nearly all actives have a fitted effect of over 45% in size
MARV entry inh: Marburg virus entry inhibition; Potency, µM (series often up to 37.8 µM), inactives show at the top dose activity change, negative = inhibition, usual class: inhibitors; hit rate 1.8% among 300,000; Marburg virus pseudotyped entry inhibition, cell reporter; calls by dose curve; tested in HEK293 cells; note: potency is the fitted concentration of half-maximal effect
HCMV antiviral: inhibitors of human cytomegalovirus; AID 1259415; HFF cells, HCMV-luciferase reporter, 72 h; hits give low values; activity change, negative = inhibition, % at 57.5 µM; hit rate 4.5% among 410,000; in the data active = activity change below about -60%; inconclusive = no clear call, values can overlap the other calls; inactive = above about -39%
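Two compound doses tested in HFFs infected with HCMV-luciferase, MOI 1 PFU/cell, 72 h at 37C. Lysate luminescence read with OneGlo; data normalized against buffer-only and 10uM Salinomycin inhibitor controls.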
Vaccinia Venus: inhibitors of vaccinia virus (Venus reporter) | AID 720580 | Potency, µM (top dose mostly 36.5 µM), for inactives: at the top dose activity change, negative = inhibition, hits mostly inhibitors | hit rate 0.46% among 330,000 | Vaccinia virus Venus reporter expression, fluorescence; calls by dose curve; tested in A549 cells; note: potency is the fitted concentration of half-maximal effect; nearly all actives have a fitted effect of over 30% in size
* marks the source's active call; other numbers are inactive results; i = inactive; ? = inconclusive; . = no result given; + = active, no number; ! = not active in a repeat; [ ] = another dose, or the depositor's remark. % is set by controls: 0 for no effect and ±100 for the full control effect.

SMILES	Vaccinia mCherry	LASV entry inh	FMDV antiviral	MARV entry inh	HCMV antiviral	Vaccinia Venus
Cc1cccc(N2CCN(C(=O)c3[nH]c(C(F)(F)F)nc3-c3ccccc3)CC2)c1C	?	.	-10.3%	.	-87.2*	?
N/C(=N\N=Cc1ccc2c(c1)OCO2)NN=Cc1ccc2c(c1)OCO2	-12.3%	14.5%	0.7%	?	-73.5*	-17.9%
O=C(CSc1n[nH]c(-c2ccccn2)n1)Nc1ccc(Cl)cc1	7.94µM*	?	-16.4%	?	-95.6*	-26.2%
COc1cc(/C=C(/C(=O)c2cccs2)c2nc3ccccc3[nH]2)cc(OC)c1O	.	?	14.1µM*	-85.1%	-102.4*	.
Cc1cc(C(=O)Cn2ncc(Cl)c(Cl)c2=O)c(C)n1CC(F)(F)F	?	?	?	?	-99.6*	14.1µM*
O=C(N/N=C/c1c(O)ccc2ccccc12)c1ccc(CO)nc1	?	?	-11.2%	11.2µM*	-99.2*	-19.8%
COC(=O)c1c(NC(=O)c2ccco2)sc2c1CCN(C(C)C)C2	.	.	?	.	6.4	.
CCc1noc(C)c1C(=O)Oc1ccc(N(C)S(=O)(=O)c2ccccc2)cc1	-20.9%	?	17.8µM*	?	-10.0	-15.2%
Cc1ccc(NC(=O)c2sc(-n3nc(C)c(Cc4ccc5c(c4)OCO5)c3C)nc2C)cc1C	-9.6%	-9.8%[46.1 µM]	-4.4%	-0.8%[46.1 µM]	-113.1*	-5.8%
Cc1c(O)ccc2c1OC(C)(C)CC2	-21.2%	.	.	.	.	-11.0%
O=C(NCc1ccccn1)[C@H]1[C@H](CO)[C@H]2Cn3c(cccc3=O)[C@@H]1N2CC1CCCCC1	.	.	.	.	-0.8	.
CC(C)C[C@@H](CN1CCC[C@@H]1CN1C(=S)NC[C@@H]1Cc1ccc(O)cc1)N1C[C@H](Cc2ccc(O)cc2)N(CC2CCCCC2)C1=S	-22.0%	.	-17.0%	.	-100.4*	-29.1%
COc1cccc2cc(C(=O)N3CC(C)OC(C)C3)c(=O)oc12 (configuration not stated)	.	.	-19.7%	.	21.0	.
Cc1ccc(-c2nc3ccccc3[nH]2)s1	-14.2%	?	14.5%	12.6µM*	99.0	-5.9%
O=C(c1cc(-c2ccncc2)nc2ccccc12)N1CCN(c2ccccn2)CC1	.	-7.3%	-9.0%	?	13.5	.
CCC1CCCCN1CC(=O)N1CCCc2c1c(=O)oc1ccc(OCc3ccccc3)cc21 (configuration not stated)	-29.8%	-26.3%[46.1 µM]	-18.3%	?	2.5	-28.2%
Cc1ccc(OCC(=O)c2cc(C)n(Cc3cccs3)c2C)c([N+](=O)[O-])n1	?	?	17.8µM*	?	-94.1*	?
C=CCN1C(=O)[C@]2(OCCC=C[C@@H]2C)c2cc(OC)ccc21	.	.	.	37.0%[14.2 µM]	.	.
COC(=O)C1=C(Nc2ccc(C)cc2)C=C(C)C(C(=O)OC)C1c1ccc(OC)cc1 (configuration not stated)	.	?	0.0%	?	-3.1	.
CCOc1ccc(CCNC(=O)c2cnc3sc(N(CC)CC)nn3c2=O)cc1OCC	i	0.7%[46.1 µM]	0.0%	.	-6.1	-12.0%
COc1ccc(Cl)cc1C(=O)O/N=C(\N)c1ccccn1	.	.	35.3%	.	143.1	.
FC(F)Sc1ccc(-n2c(-c3ccc(Cl)cc3)c[n+]3c2CCC3)cc1	-0.7%	.	-24.9%	.	-24.9	-3.3%
CC(C)c1nnc(NC(=O)CCS(=O)(=O)c2nc(-c3cccs3)cc(C(F)(F)F)n2)s1	.	?	14.1µM*	13µM*	43.3	.
COc1ccc(CCNc2oc(Cc3ccccc3)nc2C#N)cc1OC	-11.7%	-14.7%	14.1µM*	?	-13.8	-33.0%
COc1ccc(CNC(=O)CSc2nnc(C)c3c(C)n(-c4ccccc4)nc23)c(OC)c1	-12.8%	?	?	.	-65.4*	-12.7%
SMILES	Vaccinia mCherry	LASV entry inh	FMDV antiviral	MARV entry inh	HCMV antiviral	Vaccinia Venus
Cc1cc2c(cc1S(=O)(=O)NCc1ccccc1Cl)OCC(=O)N2	-3.2%	-1.5%[46.1 µM]	64.0%	.	-1.2	-6.2%
Cc1noc(/C=C/N(C)C)c1S(=O)(=O)N1CCC(C(=O)O)CC1	44.9%	.	-15.2%	.	-69.2*	1.7%
O=S(=O)(NCCc1csc(-c2cccnc2)n1)c1cc(F)ccc1F	-16.8%	-16.5%	39.8%	8.1%	-60.7*	-16.4%
Cc1[nH]c2ccccc2c1C(=O)CSc1nc2ccccc2c(=O)n1CCCN1CCOCC1	.	-22.7%	?	11.2µM*	-73.9*	-13.6%
Nc1ncnc2c1nc(-c1ccccc1)n2C1OC(CO)C(O)C1O (configuration not stated)	5.9%	.	-8.5%	.	11.0	0.5%
CC1(C)CC2CC(C)(CN2C(=O)COC(=O)c2ccccc2C(F)(F)F)C1 (configuration not stated)	.	.	-5.9%	.	+	.
C#CC1(N2CCCCC2)CCCCC1	i	.	-29.9%	.	-62.2*	-4.2%
COc1ccc(N2CCC(CNC(=O)Nc3ccc(OC)cc3OC)C2)cc1 (configuration not stated)	-15.7%	-17.5%	-17.5%	7.2%	-80.1*	10µM*
COc1cc(N(C)C)ccc1/C=C1\C=Cc2ccccc21	20.6%	.	.	.	.	-17.6%
COc1ccccc1C(=O)N1c2ccccc2Sc2ccccc21	?	?	-12.1%	?	-72.7*	-28.5%
Cc1ccc(C(=O)[C@H]2[C@H](c3cccs3)NC(=O)N[C@]2(O)C(F)(F)F)cc1	.	.	.	-26.3%	.	.
Cc1ccccc1C(=O)Nc1cccc(-c2nnc(SCC(=O)NCc3ccco3)n2C)c1	-16.1%	.	.	.	.	-14.8%
COc1ccc(OC)c(-c2nnc3n2N=C(c2ccc(OC)c(OC)c2)CS3)c1	.	.	-11.0%	.	-67.4*	.
COc1ccc(C=CC(=O)c2ccc([N+](=O)[O-])cc2)cc1	-30.3%	0.0%[46.1 µM]	24.2%	-1.3%[46.1 µM]	-22.6	2.4%
Cc1ccc(OCC(=O)Nc2cccc(C(=O)OCc3cc(=O)n4c(C)csc4n3)c2)cc1	-13.2%	?	-19.2%	.	-2.4	-12.8%
CC(C)CC(N)c1csc(NC(=O)Nc2ccccc2Cc2ccccc2)n1 (configuration not stated)	?	.	-18.5%	.	-35.4	?
CC(=O)C1=C(O)C(=O)N(c2cccc(C(=O)O)c2)[C@@H]1c1ccc(F)cc1	.	.	.	25.3%	.	.
O=C(c1cc(-c2ccccc2)on1)N1CCCCCC1	7.3%	12.6µM*	34.5%	?	19.1	-6.6%
CC(C)(C)N(NC(=O)c1ccccc1)C(=O)c1ccc(C(=O)N(NC(=O)c2ccccc2)C(C)(C)C)cc1	?	25.8%	-23.4%	0.7%	-60.0*	-17.4%
COc1cccc(OC)c1OCCCN1CCC(Cc2ccccc2)CC1	-13.5%	?	19.2%	11.2µM*	-0.9	-3.8%
CC(=C1N=C(c2ccccc2)OC1=O)c1cccs1	.	.	.	.	-35.5	.
N#CC1(NC(=O)CSc2nc3ccc([N+](=O)[O-])cc3s2)CCCCC1	-6.7%	-7.1%	?	?	-80.9*	-6.4%
CC1CCc2c(c3ccccc3n2C(=O)CCl)C1 (configuration not stated)	-27.7%	-8.0%[46.1 µM]	20µM*	-24.2%[46.1 µM]	-13.3	-26.1%
